# Screening results: PubChem, Sanford-Burnham Center for Chemical Genomics
# Compounds with a hit are over-represented: about 4% of the library has one in this group of screens.
# TROY signal inh: blocks TROY-dependent signaling in reporter cells; 360,000 tested, 0.98% active; AID 1347056; inhibition, % at 10 µM; Q293 LMP1-TROYcd NF-kB luciferase reporter, 4 h;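 active = compounds whose plate-normalised and pattern-corrected inhibition of the luciferase reporter signal at the single screening dose is 50% or more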
# KKLEB cytotox: CF airway cell cytotoxicity counter-screen; KKLEB CF airway cells viability, ATPlite luminescence, overnight; active compounds read low; cells stimulated with P. aeruginosa culture filtrate; activity change (cytotoxicity), % at 5 µM; 360,000 tested, 0.36% active;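 active = corrected activity change at or below -50% at 5 µM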
# Peg3 promoter: reduces Peg3 promoter-driven luciferase expression in HeLa | inhibition, % at 20 µM | 360,000 tested, 1.7% active | HeLa PEG-Prom luciferase reporter, luminescence, overnight;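 active = inhibition of at least 50% at 20 µM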
# CF NFkB block: cystic fibrosis NF-kB activation inhibition; KKLEB NF-kB-GFP reporter, PAF-induced, GFP fluorescence overnight; inhibition, % at 5 µM; 360,000 tested, 0.86% active; AID 588850;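 active = at least 50% inhibition at 5 µM, scaled per plate between neutral and stimulator controls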;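 also: PAF is a Pseudomonas aeruginosa culture filtrate used as stimulus; plate controls were PAF-stimulated DMSO wells for no effect and unstimulated DMSO wells for full effect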
# TWEAK-Fn14 inh: TWEAK-Fn14 signaling inhibition; TWEAK-stimulated Fn14 reporter cells, luciferase luminescence, 8 h; inhibition, % at 10 µM; 360,000 tested, 2% active; in the data active = inhibition above about 50%
# HIF-2a block: blocks HIF-2a reporter activity; 360,000 tested, 0.72% active; 786-0 RCC cells HIF-2a reporter, luciferase luminescence, overnight; AID 624352; inhibition, % at 18.8 µM;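 active = inhibition of the luminescence signal of 40% or more relative to plate controls, in a single-dose primary screen at 18.75 µM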
# Starred values were filed as active, the others as inactive; x = no result shown.
SMILES,TROY signal inh,KKLEB cytotox,Peg3 promoter,CF NFkB block,TWEAK-Fn14 inh,HIF-2a block
CCN(CC)CCNc1c(C)cc(CO)c(Cl)c1C,6,-7,72*,13,4,20
Cc1ccc([N+](=O)[O-])cc1S(=O)(=O)Nc1ccc(O)c(Sc2ncn[nH]2)c1,-10,-2,16,20,22,15
COc1ccc(NC(=O)c2ccc(NC3CC(=O)N(c4ccc(C)cc4C)C3=O)cc2)cc1 (centres undefined),-7,-56*,17,50,-34,-2
O=C(c1ccc(Br)c([N+](=O)[O-])c1)N1CCN(Cc2ccccc2)CC1,11,-2,17,-11,3,8
COC(=O)N1[C@H](C)C=C[C@]1(Cc1ccccc1)C(=O)NCCCNc1ncc(C(F)(F)F)cc1Cl,-11,7,6,10,-10,-17
Cc1nnsc1NC(=O)OCc1ccc(C(C)(C)C)cc1,x,3,-29,-6,56*,-7
COc1ccc(C)cc1S(=O)(=O)N1CCN(C(=O)c2ncoc2-c2ccc(C)cc2)CC1,-2,7,-5,1,85*,13
CCOc1ccc(NC(=O)c2ccccc2OCC(=O)c2ccc(C)cc2)cc1,-30,-53*,-1,43,-58,4
COc1cc2ccccc2cc1C(=O)Nc1sc2c(c1C(N)=O)CCN(C(C)C)C2,-10,-23,101*,29,-46,8
Nc1nc(N)c2cc(CNc3ccc(Cl)c(Cl)c3)ccc2n1,36,-26,110*,45,98*,10
CCc1ccc(-c2cc(C)no2)cc1S(=O)(=O)Nc1cccc(CN2CCCC2)c1,20,-8,-7,-1,22,15
NC(N)=N/N=C/c1ccc(Cl)c(Cl)c1,2,4,99*,5,4,5
CCN(CC(=O)NCc1cccs1)C(=O)/C=C/c1ccc(Cl)c(Cl)c1,9,1,27,-14,-19,8
N#C/C(=N\Nc1ccccc1)C(N)=S,31,-5,6,18,30,-7
CN(C)C(=O)C(OC(=O)c1ccc2c(c1)CCCC2)c1ccccc1 (centres undefined),-4,7,21,-4,9,-11
Cc1oc2c(c1C(=O)c1ccc(Cl)cc1)C(=O)C(=O)c1ccccc1-2,38,-62*,107*,86*,91*,94*
O=C1CC(c2ccccc2)CC(O)=C1C=NCc1ccncc1 (centres undefined),-3,-4,6,13,11,17
COc1ccc(CNc2nc3c(c(=O)n(Cc4ccc(F)cc4)c(=O)n3C)n2C)cc1,37,24,50*,23,22,27
CC1=NN(/C(=N\c2nnc(C)s2)Nc2ccc(C)cc2)[C@H](c2ccc(C)cc2)S1,-50,14,-8,2,-10,-28
Cc1ccc(NC(=O)CCNC(=O)c2ccccc2Cl)cc1S(=O)(=O)N1CCCCCC1,2,11,32,8,1,17
CCOc1ccccc1C(=O)NCC(=O)OCC(=O)c1c(N)n(C)c(=O)n(C)c1=O,4,-1,-23,9,-17,-1
Cc1cc(=O)n2c3ccccc3n(CC(O)CN3CCN(CCO)CC3)c2c1C#N (centres undefined),2,4,10,-8,68*,5
COc1ccc(C)cc1NC(=O)c1ccccc1NS(=O)(=O)c1ccc(Cl)s1,58*,-35,45,48,69*,-3
COCCCNC(=O)c1ccc(Cn2c(=O)c3ccccc3n(Cc3ccccc3C)c2=O)cc1,12,-3,34,7,5,13
COc1ccc(CN2CCOCC2)cc1OC,x,5,13,-4,99*,3
SMILES,TROY signal inh,KKLEB cytotox,Peg3 promoter,CF NFkB block,TWEAK-Fn14 inh,HIF-2a block
COc1ccccc1C(=O)NC(=S)Nc1ccccc1N1CCCC1,78*,-11,-29,-23,76*,-105
COC(=O)c1c(NC(=O)/C=C/c2ccc3c(c2)OCO3)sc(C)c1C,-12,1,-8,7,-44,-19
COc1ccc(C(=O)NOCc2ccccc2)cc1,47,-8,4,29,86*,-17
Cc1ccc2nc(-c3cccc(N)c3)[nH]c2c1,12,0,-68,12,61*,-20
COC(=O)c1ccccc1NC(=O)CC(=O)Nc1ccccc1C(=O)OC,-3,7,-14,-27,3,-36
NNC(=O)c1ccncc1,7,-85*,-12,-14,1,-2
CC(=O)c1cccc(NC(=O)Nc2ccc3c(c2)N(C)C(=O)CS3)c1,68*,-15,29,61*,82*,-55
COc1ccc(-c2ccc(C(=O)Nc3cccc(C(C)=O)c3)c3occc23)c(C)c1,17,0,-86,-19,48,-168
COc1cccc2cc(C(=O)NCc3ccco3)c(=Nc3ccc(C(=O)O)cc3)oc12,42,6,-124,-1,71*,-18
O=C(CN1CSCC1=O)N1CCN(S(=O)(=O)c2cccc(F)c2)CC1,-20,5,5,-6,-1,10
Cc1ccc(-n2c(-c3ccco3)nc3nc4ccccc4nc32)cc1,-15,-4,-2,-18,5,-7
CCOC(=O)C1(C)/C(=N/Nc2ccccc2OC)C(=O)C(=O)N1c1ccccc1 (centres undefined),-10,6,-4,14,-1,5
CCOC(=O)CCc1nc2ccccc2[nH]1,5,-7,-5,-10,34,-31
Cc1nc2ccc3nc(NC(=O)c4ccc5c(c4)OCCO5)sc3c2s1,-39,2,-27,-1,-27,-82
Oc1ccc(N=Nc2cccc(C(F)(F)F)c2)cc1C=Nc1ccc(N2CCOCC2)cc1,21,-9,-6,78*,36,-37
Cc1ccc(NS(=O)(=O)c2cc([N+](=O)[O-])ccc2NNC(=S)Nc2cccc(Cl)c2)c(C)c1,62*,6,41,28,40,-11
CCN(CC)CC(=O)Nc1cccc2c1C(=O)c1ccccc1C2=O,-62,-12,8,-51,-54,-14
O=C(Nc1cccc(-c2nc3ccccc3[nH]2)c1)c1cccc(NC(=O)c2ccco2)c1,-19,-59*,104*,38,25,-51
O=C(COC(=O)C1CCN(c2ccc(C(F)(F)F)cn2)CC1)Nc1cc(F)ccc1F,11,1,3,5,-13,3
Cc1csc(NC(=O)C2=NN(c3ccccc3)C(=O)CC2)n1,-2,-1,7,-10,-26,12
COc1ccc2nc3cc(Cl)ccc3c(Nc3ccc(O)c(CN4CCN(C)CC4)c3)c2c1,-85,-5,95*,-60,-112,-49
COc1cc(C(C)=O)ccc1OCC(=O)Nc1ccc(C)c(S(=O)(=O)N2CCCCCC2)c1,63*,4,55*,11,84*,29
